Reference: PubChem BioAssay AID1159580 (chemical genetic matrix, 2015)
Screen size: about 5,500 compounds; about 2,000 (36%) were called active. Roughly 18% stayed inconclusive and do not appear here. Cut-off read from the data, not from the text of the source: active = normalized growth mostly below about 0.91 (no sharp cut-off); inconclusive = no clear call, values can overlap the other calls; inactive = mostly above about 0.92. The list shows a part of the results.

Test: chemical genetic growth profiling, strain panel (AID 1159580);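 note: tested at 20 µM; growth read once vehicle control cultures reached saturation at 30 °C; 1 = growth at the plate median or of vehicle wells; lower values mean less growth of the strain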
Conditions: S. cerevisiae deletion strains, growth OD

Measured: normalized growth

COc1ccc(CN2CSC(=S)N(Cc3ccc(OC)cc3)C2)cc1
inactive: locus YAR019C, strain CDC15, stronger effect = lower value 0.952 | locus YBL105C, strain PKC1, stronger effect = lower value 0.98 | locus YBR135W, strain CKS1, stronger effect = lower value 0.972 | locus YBR136W, strain MEC1, stronger effect = lower value 0.968 | locus YBR160W, strain CDC28, stronger effect = lower value 0.974 | locus YDL017W, strain CDC7, stronger effect = lower value 0.981 | locus YDL028C, strain MPS1, stronger effect = lower value 0.951 | locus YDL101C, strain DUN1, stronger effect = lower value 0.992 | locus YDL108W, strain KIN28, stronger effect = lower value 0.955 | locus YDL132W, strain cdc53, stronger effect = lower value 0.966 | locus YDL214C, strain PRR2, stronger effect = lower value 0.937 | locus YDR052C, strain DBF4, stronger effect = lower value 0.975 | locus YDR054C, strain cdc34, stronger effect = lower value 0.961 | locus YDR226W, strain ADK1, stronger effect = lower value 0.961 | locus YDR477W, strain SNF1, stronger effect = lower value 0.958 | locus YER123W, strain YCK3, stronger effect = lower value 0.891 | locus YER133W, strain GLC7, stronger effect = lower value 0.946 | locus YFL009W, strain cdc4, stronger effect = lower value 0.957 | locus YFL029C, strain CAK1, stronger effect = lower value 0.95 | locus YFR003C, strain YPI1, stronger effect = lower value 0.967 | locus YFR019W, strain FAB1, stronger effect = lower value 0.961 | locus YFR028C, strain CDC14, stronger effect = lower value 0.957 | locus YGR040W, strain KSS1, stronger effect = lower value 0.947 | locus YGR052W, strain FMP48, stronger effect = lower value 0.996 | locus YGR092W, strain DBF2, stronger effect = lower value 0.864 | locus YHR030C, strain SLT2, stronger effect = lower value 0.97 | locus YHR079C, strain IRE1, stronger effect = lower value 0.908 | locus YHR082C, strain KSP1, stronger effect = lower value 0.999 | locus YHR205W, strain SCH9, stronger effect = lower value 0.891 | locus YIL147C, strain SLN1, stronger effect = lower value 0.95 | locus YJL095W, strain BCK1, stronger effect = lower value 0.981 | locus YJL128C, strain PBS2, stronger effect = lower value 0.952 | locus YJL157C, strain FAR1, stronger effect = lower value 0.954 | locus YJR016C, strain ILV3, stronger effect = lower value 0.965 | locus YJR066W, strain TOR1 (second series), stronger effect = lower value 0.94 | locus YJR066W, strain TOR1, stronger effect = lower value 0.998 | locus YKL048C, strain ELM1, stronger effect = lower value 0.958 | locus YKL067W, strain YNK1, stronger effect = lower value 0.954 | locus YKL101W, strain HSL1, stronger effect = lower value 0.94 | locus YKL193C, strain SDS22, stronger effect = lower value 0.964 | locus YKL203C, strain TOR2, stronger effect = lower value 0.989 | locus YLR113W, strain HOG1, stronger effect = lower value 0.91 | locus YLR133W, strain CKI1, stronger effect = lower value 0.961 | locus YLR403W, strain SFP1, stronger effect = lower value 0.927 | locus YML070W, strain DAK1, stronger effect = lower value 0.935 | locus YMR001C, strain CDC5, stronger effect = lower value 0.978 | locus YMR205C, strain PFK2 (second series), stronger effect = lower value 0.945 | locus YMR277W, strain FCP1, stronger effect = lower value 0.97 | locus YNL006W, strain LST8, stronger effect = lower value 0.945 | locus YNL020C, strain ARK1, stronger effect = lower value 0.94 | locus YNL161W, strain CBK1, stronger effect = lower value 0.987 | locus YNL183C, strain NPR1, stronger effect = lower value 0.951 | locus YNL207W, strain RIO2, stronger effect = lower value 0.964 | locus YNL222W, strain SSU72, stronger effect = lower value 0.966 | locus YNL307C, strain MCK1 (second series), stronger effect = lower value 0.905 | locus YOL078W, strain AVO1, stronger effect = lower value 0.967 | locus YOL136C, strain PFK27, stronger effect = lower value 0.956 | locus YOR061W, strain CKA2, stronger effect = lower value 0.939 | locus YOR119C, strain RIO1, stronger effect = lower value 0.985 | locus YOR231W, strain MKK1, stronger effect = lower value 0.937 | locus YOR329C, strain SCD5, stronger effect = lower value 0.979 | locus YPL031C, strain PHO85, stronger effect = lower value 0.95 | locus YPL153C, strain RAD53, stronger effect = lower value 0.931 | locus YPL204W, strain HRR25, stronger effect = lower value 0.931 | locus YPL209C, strain IPL1, stronger effect = lower value 0.966 | locus YPL256C, strain CLN2, stronger effect = lower value 0.953 | locus YPR025C, strain CCL1, stronger effect = lower value 0.98 | locus YPR106W, strain ISR1, stronger effect = lower value 0.983 | locus YPR111W, strain DBF20, stronger effect = lower value 0.979 | strain NNK1, stronger effect = lower value 0.984 | strain TSCII, stronger effect = lower value 0.964
